About 300 (0.083%) of roughly 360,000 compounds were called active. Rule as the data show it: active = activation above about 40%; inconclusive = between about 15% and that limit; inactive = weaker than that. For the sample, actives were picked, then their nearest neighbours and some compounds at random.

The target in this experiment is D(2) dopamine receptor (Homo sapiens) (UniProt P14416). Nature of the experiment: Beta-Arrestin HTS for Positive Allosteric Modulators of the Human D2 Dopamine Receptor: Agonists. To be noted: DiscoveRx PathHunter D2 beta-arrestin, luminescence, 90 min; stronger effect = higher value; 100% = 57 uM dopamine signal. Put shortly: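 Agonist mode: compounds alone added to overnight-plated D2 PathHunter cells for 90 min at 37 C, with 57 uM final dopamine (EC100) defining full response. Beta-arrestin recruitment detected by chemiluminescent reagent, read after 1 h at ambient temperature.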
Chain of D(2) dopamine receptor (Homo sapiens) (P14416 whole entry, looked up): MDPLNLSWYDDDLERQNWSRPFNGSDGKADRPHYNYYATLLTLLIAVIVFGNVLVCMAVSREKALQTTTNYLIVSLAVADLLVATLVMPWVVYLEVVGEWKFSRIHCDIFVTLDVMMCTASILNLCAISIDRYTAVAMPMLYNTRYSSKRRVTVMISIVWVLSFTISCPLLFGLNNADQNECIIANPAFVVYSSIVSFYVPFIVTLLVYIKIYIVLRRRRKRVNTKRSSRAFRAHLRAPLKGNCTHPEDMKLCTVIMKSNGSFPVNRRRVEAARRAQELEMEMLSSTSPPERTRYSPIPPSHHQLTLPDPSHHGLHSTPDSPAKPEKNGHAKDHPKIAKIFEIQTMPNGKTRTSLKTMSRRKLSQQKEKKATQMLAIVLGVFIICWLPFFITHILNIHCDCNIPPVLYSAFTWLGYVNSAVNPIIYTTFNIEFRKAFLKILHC
`CCc1ccc(OCC(=O)OC(C)C(=O)NC2CC2)cc1` (configuration not stated): the activation was -2.44% (inactive).
On to `CC(C)(C)C(=O)OCc1nc(-c2ccc(O)c(O)c2)cs1`, for which the activation was 78% (active).
The same measure for `O=c1ccc2cc(S(=O)(=O)N3CCN(c4ccccc4)CC3)ccc2o1`: -0.365% (inactive); for `CCCN(CCC)c1c([N+](=O)[O-])c(=O)oc2ccccc12`: -4.9% (inactive); for `O=C(NCc1ccco1)c1ccc(NS(=O)(=O)c2cccc([N+](=O)[O-])c2)cc1`: 2.68% (inactive).
As for `COc1cccc(OC)c1OCCN1CCN(C(=O)c2ccco2)CC1`, the activation is 44.2% (active).
Turning to `CC(=O)c1nn(-c2ccccc2)c(=Nc2ccccc2)cc1C`, the activation was -5.64% (inactive).
As to `CSCCC(NC(=O)COc1ccccc1)C(=O)N(C)CC(=O)Nc1ccc(C)cc1` (configuration not stated), the activation is -3.34% (inactive).
Regarding `O=C(c1ccco1)N1CCN(C(=S)Nc2cc(F)cc(F)c2)CC1`, the activation is 0.341% (inactive).
With `Nc1cc2c(cc1Br)-c1ccc(F)cc1C2=O` the figure was 0.435% (inactive).
The same measure for `O=C(CN1CCN(C(=O)c2ccco2)CC1)Nc1ccc(Cl)c(C(F)(F)F)c1`: -0.549% (inactive); for `CCS(=O)(=O)N1CCC(N2CCN(c3ccccc3)CC2)CC1`: 45.9% (active); for `C=CS(=O)c1sc(Cl)c(N2CCOCC2)c1[N+](=O)[O-]` (configuration not stated): -11% (inactive).
`O=C(NNS(=O)(=O)c1ccc(F)cc1)C1CCCCC1`: the activation is -2.79% (inactive).
As for `CCOc1ccc(C(=O)NCC(=O)N2CCN(c3ccc(C(F)(F)F)cn3)CC2)cc1`, the activation was 9.96% (inactive).
The same measure for `Cc1cc(C)n2nc(C(=O)N3CCN(Cc4ccc5c(c4)OCO5)CC3)nc2n1`: 10.2% (inactive); for `CC(C)c1ccc(N(C(=O)c2ccco2)C(C(=O)NC2CCCC2)c2cccnc2)cc1` (configuration not stated): 1.27% (inactive).
For the molecule `C[C@H](OC(=O)n1ccnc1)[C@@H]1O[C@@]2(C)CCC[C@@H]1O2`, the activation was -0.3% (inactive).
In the case of `COc1ccc(-c2cc(C(=O)N3CCN(Cc4ccc5c(c4)OCO5)CC3)on2)cc1OC`, the activation was -0.403% (inactive).
With `Cc1ccc(S(=O)(=O)N(CC(=O)Nc2cccc([N+](=O)[O-])c2)Cc2ccc(Cl)cc2)cc1` the figure was -7.47% (inactive); with `O=C(CSc1ccccn1)Nc1nc2c(ccc3ccccc32)s1`, -0.569% (inactive).
In the case of `COc1ccc(C(=O)NCC2CCCO2)cc1S(=O)(=O)NCc1ccc(Cl)cc1` (configuration not stated), the activation was 0.708% (inactive).
The same measure for `O=c1ccn([C@@H]2O[C@H](CNS(=O)(=O)c3cc4ccccc4s3)[C@@H](O)[C@H]2O)c(=O)[nH]1`: -2.86% (inactive); for `CCNC(=O)Nc1ccc(S(=O)(=O)Nc2cnc(C)nc2C)cc1`: -5.47% (inactive); for `Cc1ccc(CN2CCN(/N=C/c3cccnc3)CC2)c(C)c1`: -1.75% (inactive).
The same measure for `Cc1cc(C)nc(N2C(=O)CC(Cc3ccccc3)C2=O)n1` (configuration not stated): -1.43% (inactive); for `CCOC(=O)C(CCOc1cccc(CC)c1)C(=O)OCC`: -1.01% (inactive); for `O=C(CSc1nnc2n1CCCN2)c1ccccc1`: 1.27% (inactive).
In the case of `Cc1ccc(Sc2cc(N3CCOCC3)nc(-c3ccccc3)n2)cc1`, the activation was 2.6% (inactive).
For `CN(C(=O)c1cccc(NC(=O)Cc2ccc(NC(=O)C3CCCN(C(=O)C4CCCC4)C3)cc2)c1)C1CCC1` (configuration not stated), the activation was 1.94% (inactive).
The same measure for `COCCNc1nc(NCc2ccc(NC(C)=O)cc2)c2sccc2n1`: 67.7% (active); for `O=C1C=CN2CCCC2CC1` (configuration not stated): -2.65% (inactive); for `Cc1ccc(N=C2NC(=O)c3cccc([N+](=O)[O-])c32)cc1`: 1.24% (inactive).
On to `Cc1nc(-c2ccc(F)cc2)c(CC(=O)N(C)CC(=O)Nc2c(C)cccc2C)s1`, for which the activation was 0.938% (inactive).
On to `CCOc1ccc(CC(=O)NCCS(=O)(=O)N2CCN(c3ccccc3)CC2)cc1`, for which the activation is 0.195% (inactive).
With `O=C(CSc1nc2cccc(F)c2c(=O)n1-c1ccccc1)Nc1ccc2c(c1)CCC2` the figure was 0.472% (inactive).
Consider `CCN1C(=O)C(=O)N(CC(=O)Nc2cc(C)ccc2C)C1=O`, for which the activation is -2.03% (inactive).
With `COc1ccc(CCn2c(NCCCN3CCOCC3)nc3c2c(=O)[nH]c(=O)n3C)cc1`, the activation was 0.498% (inactive).
With `N#CC1=C(N)N(c2ccc(F)cc2)C(=O)C1` the figure was -1.46% (inactive); with `CCC(=O)c1c[nH]c(C(=O)NCC2CCCO2)c1` (configuration not stated), -0.182% (inactive).
The same measure for `O=c1onc(-c2c(F)cccc2F)n1-c1ccccc1Cl`: 58.1% (active).
In the case of `Cc1ccc(CN2CCN(/N=C/c3ccco3)CC2)c(C)c1`, the activation was -3.14% (inactive).
The same measure for `CCCC(=O)N1c2ccc(-c3csc(N)n3)cc2CC1C` (configuration not stated): 2.86% (inactive); for `CN(C)CCNC(=O)c1ccc(-c2cn3c(-c4ccc(Oc5ccccc5)cc4)cnc3cn2)cc1`: 3.24% (inactive); for `Cc1c(NC(=O)C(C)OC(=O)c2cc3c4ccccc4n(C)c3s2)c(=O)n(-c2ccccc2)n1C` (configuration not stated): -5.25% (inactive).
`COc1ccc(CC(=O)NC(C)c2ccc(Cl)c(Cl)c2)cc1S(=O)(=O)N1CCOCC1` (configuration not stated): the activation was -3.32% (inactive).
In the case of `O=C(Cn1c(-c2ccc(Cl)cc2)noc1=O)N1CCN(c2ccccc2F)CC1`, the activation is 3.21% (inactive).
With `COc1cccc(-c2cnc3c(NC(C)=O)cc(-c4cc(F)ccc4OC)cn23)c1`, the activation is 2.15% (inactive).
With `Cc1ccc(CN2CCN(c3ncccn3)CC2)c(C)c1` the figure was 101% (active); with `CC(=O)c1c(N2CCN(c3ccc(F)cc3)CC2)nc(=S)n(-c2ccccc2)c1C`, -6.73% (inactive).
Regarding `COc1cc(C(=O)Nc2cc(C(F)(F)F)ccc2N2CCOCC2)ccc1O`, the activation was -0.449% (inactive).
With `Cc1ccccc1Nc1scc(-c2ccc(Br)cc2)[n+]1-c1ccccc1C` the figure was -4.78% (inactive); with `N#CC1(Nc2ccc3c4c(cccc24)CC3)CCCCC1`, -1.77% (inactive); with `COCCn1c(C)cc(C(=O)COC(=O)/C=C/c2cccc(OC)c2)c1C`, -0.488% (inactive).
With `O=C(O)C1CCN1C1CCCCC1` (configuration not stated) the figure was -0.715% (inactive); with `COc1ccc(NC(=O)C2=NNC(=O)CC2)cc1S(=O)(=O)N1CCCCC1`, 3.11% (inactive); with `CCOC(=O)C(C)Sc1nnc(CSc2nc3nc(C)cc(C)n3n2)o1` (configuration not stated), -4.24% (inactive).

(Values after PubChem BioAssay AID624465 (National Center for Advancing Translational Sciences (NCATS), 2012).)
